This is part of a sample that, as a whole, favours compounds with a hit. Of some 83,000 tested, about 20% had one in any assay.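 A percent growth of 40 corresponds to 60% growth inhibition; 0 means no net growth; -100 means all cells died. Active threshold: below 10.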 Values without a mark were called inactive. The source made the active and inactive calls.

What all share (experiment): NCI-60 one-dose screen, 48 h (100 = growth as untreated, 0 = no growth, -100 = all killed)
What all share (conditions): 10 µM

Assay [1] relates to DU-145 prostate.
Assay [2] has as its system K-562 leukemia.
The subject of assay [3] is MALME-3M melanoma.
The test system of assay [4] is MDA-MB-231 breast.
Assay [5] concerns RXF 393 renal.
Assay [6] concerns SF-268 CNS.
Assay [7] has as its system SF-295 CNS.
For assay [8], the system named is SF-539 CNS.
Assay [9] concerns UACC-257 melanoma.
The subject of assay [10] is M14 melanoma.

With `Cc1ccc2oc(=O)cc(/C(=C3/C=CC=N3)c3ccc[nH]3)c2c1`, the growth is 0.492% (active) in [1]; -0.946% (active) in assay [2]; 25.6% in assay [3]; -6.98% (active) in [4]; -21.7% (active) in assay [5]; 12.7% in assay [6]. Also, the growth in [7] is -23.9% (active); in assay [8], -33.6% (active); in [9] it was 6.21% (active); in assay [10], -7.95% (active).

In the case of `COc1ccc(C2=NNC(c3sc(Cl)nc3Cl)C2)cc1` (stereo not given), the growth is 86.6% in assay [1]; 7.31% (active) in [2]; 74.3% in assay [3]; 67.3% in assay [4]; 71.7% in assay [5]; 73% in assay [6]. Besides, the growth in assay [7] was 102%; in [8], 110%; in [9] it was 94%; in [10] it was 59.7%.

Consider `Clc1ccc(-c2nc(-c3cccs3)cn3ccnc23)cc1`, for which the growth is 94.7% in [1]; 26.1% in [2]; 86% in [3]; 66.5% in [4]; 86.7% in assay [5]; 82.8% in assay [6]. Besides, the growth was 81.9% in assay [7], 76.7% in assay [8], 70.2% in assay [9] and 61.5% in [10].

As to `COc1cc(C2=Nc3c/c(=C\c4c(O)[nH]c5ccc(Cl)cc45)ccc3=N2)cc(OC)c1OC`, the growth in [1] was 4.46% (active); in assay [2], 17.3%; in assay [3], -51.8% (active); in assay [4], 2.35% (active); in [5], 1.13% (active); in [6] it was -51.5% (active). The growth is 83.3% in [7], -52.4% (active) in assay [8], -77% (active) in assay [9] and -21.6% (active) in [10].

Turning to `N=C(N)c1ccc(-c2ccc(-c3ccccc3)s2)s1`, the growth in assay [1] was -93.8% (active); in assay [2], -63.1% (active); in assay [3] it was -81.1% (active); in assay [4] it was -76.8% (active); in assay [5], -93.2% (active); in assay [6], -56.6% (active). In addition, the growth in [7] is -75.3% (active); in [8] it was -54.7% (active); in assay [9], -59.9% (active); in assay [10], -68.9% (active).

Take `COc1ccc(C2C=C(c3ccc(Cl)cc3)N=C3SC=CN32)c(Br)c1` (stereo not given): the growth in assay [1] was 97%; in assay [2], 66.1%; in [3], 106%; in assay [4], 47.7%; in [5], 69.8%; in assay [6], 71.2%. Moreover, the growth in assay [7] was 55.6%; in assay [8], 91.1%; in [9] it was 83.2%; in assay [10], 78.6%.

As for `CCOc1cc(Br)c(C(C)NC(=O)c2cccc(OC)c2)cc1OCC` (stereo not given), the growth in [1] is 93.4%; in [2] it was 8.6% (active); in assay [3], -9.34% (active); in assay [4], 39%; in assay [5] it was 41.6%; in assay [6] it was 75.5%. Also, the growth in assay [7] was 92.1%; in assay [8], 76.2%; in [9] it was -66.9% (active); in assay [10], -67.2% (active).

Regarding `COCCOC(=O)NC(=O)Nc1ccc(C(=O)c2ccc(Cl)cc2)cc1`, the growth in assay [1] is 38.2%; in assay [2], 11.7%; in assay [3] it was 56.8%; in assay [4], 49.8%; in assay [5], 40%; in [6], 55.2%. The growth in [7] is 21.9%; in [8] it was 15.4%; in assay [9], 50.8%; in assay [10], 20.2%.

On to `COc1cc(-c2cc(/C=C/C(C)=O)[nH]n2)cc(OC)c1OC`, for which the growth in assay [1] is 77%; in assay [2], 46.6%; in assay [3], 67.5%; in [4], 78.8%; in assay [5] it was 89.4%; in [6] it was 82.4%. Moreover, the growth was 76% in [7], 93.4% in assay [8], 79.9% in [9] and 84.9% in assay [10].

Regarding `COc1cc(OC)cc(N2CCN(C(=O)Nc3nc4cc(F)ccc4nc3OC)CC2)c1`, the growth was 1% (active) in assay [1]; 12.8% in assay [2]; 44.6% in [3]; 1.05% (active) in assay [4]; 22.1% in [5]; 29.2% in assay [6]. Further, the growth in assay [7] is 15%; in assay [8], -12.2% (active); in assay [9], 72.7%; in assay [10], 1.15% (active).

Regarding `COc1ccc2nc(-c3ccccc3)cc(C(C)=O)c2c1`, the growth was 107% in assay [1]; 84.1% in [2]; 86.5% in [3]; 89.5% in [4]; 102% in assay [5]; 96.1% in assay [6]. The growth in assay [7] was 96.3%; in assay [8] it was 86.1%; in assay [9] it was 99.9%; in [10], 95.3%.

As to `COc1ccc(-c2nnc(SCC(=O)c3ccccc3)o2)cc1`, the growth in assay [1] is 102%; in assay [2] it was 92.3%; in assay [3] it was 104%; in [4], 99.3%; in assay [5] it was 94.2%; in assay [6] it was 102%. Besides, the growth in [7] was 101%; in [8] it was 98.8%; in [9] it was 89.4%; in assay [10] it was 101%.

In the case of `Cc1cccc2c1O/C(=C\c1ncc([N+](=O)[O-])n1C)C2=O`, the growth in assay [1] was -29.7% (active); in assay [2] it was 0.421% (active); in [3], -51.5% (active); in assay [4] it was -7.78% (active); in [5], -63.7% (active); in assay [6] it was -26.4% (active). In addition, the growth in assay [7] is -15.2% (active); in [8], -61% (active); in assay [9], -40.8% (active); in assay [10], -49.2% (active).

As for `COc1ccc(C(=O)/C=C/c2cc(-c3ccc(OC)c(OC)c3)n[nH]2)cc1OC`, the growth in [1] was -25.8% (active); in [2], 5.44% (active); in [3] it was -47.5% (active); in assay [4], -18.7% (active); in assay [5], -79.3% (active); in assay [6], -28% (active). In addition, the growth is 18% in assay [7], -99.3% (active) in assay [8], 11.7% in assay [9] and 18.1% in [10].
